# Many of the other results were omitted from the sample, so hits are more common in it than they were.
# Pf Dd2 growth = qHTS Primary assay for Inhibitors of Plasmodium falciparum Dd2 growth in vitro; Potency, µM (top dose mostly 28.9 µM), without a hit: at the highest dose activity, negative = inhibition, hits mostly inhibitors; P. falciparum Dd2 growth, SYBR Green, 72 h; 4.3% of 120,000 active; active = well fitted inhibition curve with a large enough effect;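 note: plate controls were DMSO vehicle for no effect and reference drug for full effect; nearly all actives have a fitted effect of over 65% in size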
#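 Readout: SYBR Green fluorescence, 485 nm excitation, 535 nm emission, after ~16 h lysis at 37C. Before that, Dd2-infected red cells (2.5% hematocrit) grew 72 h with compound, 29 uM top final concentration.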
# An asterisk follows results filed as active; i = inactive; [ ] = remark or other dose. Potency is the fitted concentration of half-maximal effect.
SMILES,Pf Dd2 growth
CC(C)Cc1ccc(CN2CCC3(Cc4ccccc4CNC3=O)C2)cc1 (configuration not stated),13µM*
CCc1ccccc1N1C(=O)N(CC(=O)c2ccc(OC)cc2)c2ccccc2S1(=O)=O,-29%
COc1cc(NC(=O)CCc2nc(-c3cccs3)no2)cc(OC)c1OC,-4%
COc1ccc(CNC2CN(C(=O)OC(C)(C)C)C2)cc1,-12%
CCN1C(=O)CCN(CC2CCCCC2)CC12CCOCC2,3.5µM*
CCc1cnc(N)nc1NCc1nc(C(=O)NC)no1,-4%
CO[C@H]1[C@H](NC(=O)c2cc(C)nn2C)c2ccccc2C12CCNCC2,-3%
Cc1ccc(-c2cn3c(n2)CO[C@@H](CNS(C)(=O)=O)C3)cc1,-1%[44.1 µM]
CCC(C)NC(=O)c1ccc2c(c1)sc1nc(-c3ccc(OC)cc3)cn12 (configuration not stated),-15%
Cc1cccc(NC(=O)N2CC(=O)Nc3sc4c(c3C2c2ccccc2)CCCC4)c1C (configuration not stated),11µM*
O=C(NCCc1ccc(Cl)cc1)C1CCc2nnc(C3CCN(C(=O)Nc4ccc(Cl)cc4)CC3)n21 (configuration not stated),-30%
COc1ccc(S(=O)(=O)NC[C@H]2COCc3nc4ccc(C)cc4n32)cc1,-29%[44.1 µM]
O=C(NC1CCc2n[nH]c(=O)n2CC1)c1ccc2nc[nH]c2c1 (configuration not stated),32%
COc1ccc(-c2noc([C@@H]3Cc4nc[nH]c4CN3C(=O)NC3CCCCC3)n2)cc1,13µM*
COCC(=O)NCC1(COc2cccnc2)C[C@@H](O)[C@@H](O)C1 (some centres not stated),16%[44.1 µM]
CCOc1ccc(CN2CCCC(CCC(=O)Nc3ccccc3F)C2)cc1CO (configuration not stated),i
O=C(Nc1nccs1)c1ccc2c(c1)OCCN(C1CCC1)C2,7.9µM*
COc1ccc(-c2nc(CN3CCC(C(=O)NCCc4ccccc4)CC3)c(C)o2)cc1OC,i
CN(C)c1ccc(CN[C@H]2CC(C)(C)[C@@H]3C[C@@](C)(O)CC[C@]23CCC(=O)NCc2cccnc2)cc1,-10%
CC1(C)CNC(=O)c2nc(C3(CN4CCCC4)CC3)[nH]c2C1,-2%
Cc1ccc(C(=O)N2CCC(Oc3ccc(C(=O)N(C)C)cn3)CC2)cc1F,29%
COc1ccc(CN2CC[C@H](c3nnc(-c4ccncc4)o3)C2)cc1,i
CCOC(=O)C1=C(CN(C)Cc2ccccc2)NC(=O)NC1c1ccc(OC)cc1 (configuration not stated),i
CCNC(=O)[C@@H]1C[C@H](N)CN1S(=O)(=O)c1cnn(CC)c1C,-9%
CC(C)CN[C@@H]1C[C@H](COc2ccc(S(C)(=O)=O)cc2)[C@@H](O)[C@H]1O,0%[44.1 µM]
SMILES,Pf Dd2 growth
Cc1ccc(C)c(C(=O)N2CCC(c3nc4c(nnn4Cc4ccccc4)c(=O)[nH]3)CC2)c1,11µM*
Cc1ccc(-c2nc(C(=O)NCc3ccccc3F)no2)cc1,16%
CCN1CCCN(S(=O)(=O)CC)CC12CCOCC2,-29%
Cc1ccc(NC(=O)C2CC(=O)N(c3n[nH]c4cccc(F)c34)C2)c(C)c1 (configuration not stated),12%
CCn1nccc1C(=O)N1CCC2(CC1)CC(N1CCN(c3ccccn3)CC1)CCO2 (configuration not stated),i
COc1ccc(CNC(=O)CCC(=O)N2CC3CCCN3c3ccccc32)c(OC)c1 (configuration not stated),-16%
COc1ccccc1-c1cc(C(=O)NC(C)C)c2cnn(C)c2n1,-17%
Cc1ccc(N2C(=O)CSC23C(=O)N(CC(=O)Nc2ccc(C(C)C)cc2)c2ccccc23)cc1C (configuration not stated),13µM*
COc1cccc(C(=O)N2CC(C(=O)NCCc3ccncc3)C3(CCOCC3)C2)c1 (configuration not stated),-1%
O=C(O)c1cccc(-c2cncc(C(=O)O)c2)c1,i
Cc1cc(C)c(NC(=O)Cn2nc3n(c2=O)CCCCC3)c(C)c1,-24%
O=C(O)CSc1c2c(nc3cc(C(=O)Nc4ccc(F)c(Cl)c4)ccc13)CCC2,-27%
COc1ccc(OCc2cc(C(=O)N(C)CCCO)n[nH]2)c(Cl)c1,-17%
CC(C)c1cccc(NC(=O)c2ccc(Cn3ccn4nc5c(c4c3=O)CCCC5)cc2)c1,i
Cc1noc(-c2cccc(OC3CN(C(=O)c4sccc4C)C3)c2)n1,1%[5.79 µM]
CNC(=O)CCc1ccnc(N2CCCC2)c1,17%
Cc1ncoc1C(=O)N1CCOc2ccc(CCC(N)=O)cc2C1,-6%
CCOC(=O)c1cnc2ccc(Cl)cc2c1Nc1ccc(N2CCOCC2)cc1,8.9µM*
CCNC(=O)c1cccnc1OC1CCN(C(=O)c2ccc(C)c(F)c2)C1 (configuration not stated),i
COc1ccc(C2Cn3cnc(C(=O)N4CCC(C(=O)Nc5ccc(F)cc5C)CC4)c3CO2)cc1 (configuration not stated),i

# High-throughput results as filed in PubChem.
